Laboratory results reported in PubChem BioAssay (Tox21).
Where “and” joins values, the source holds several entries; their conditions need not be identical. Equal values may be shown once. Records with an inconclusive call do not appear. Entries that show only a call come without a potency. The source holds several records for some structures; these can differ, active in one and inactive in another. Calls of active or inactive are those of the source. Unless noted, calls come from the whole dose curve; as a rule, active = well fitted curve in the direction sought with a large enough effect in the repeat runs; inconclusive = weak or mixed curves; inactive = no such curve, though single readings can be large; an effect the other way counts as inactive or inconclusive.

How the values were obtained:
[1] = qHTS assay to identify small molecule antagonists of the glucocorticoid receptor (GR) signaling pathway - cell viability counter screen (AID 720693); note: nearly all actives have a fitted effect of over 55% in size
[2] = qHTS assay to identify small molecule antagonists of the androgen receptor (AR) signaling pathway - cell viability counter screen (AID 743033; note: nearly all actives have a fitted effect of over 45% in size; note: potency is the fitted concentration of half-maximal effect)
[3] = target: Androgen receptor (Homo sapiens) (UniProt P10275); assay: qHTS assay to identify small molecule agonists of the androgen receptor (AR) signaling pathway using the MDA cell line (AID 743040; note: nearly all actives have a fitted effect of over 20% in size)
Sequence of Androgen receptor (Homo sapiens) (P10275 whole entry, looked up): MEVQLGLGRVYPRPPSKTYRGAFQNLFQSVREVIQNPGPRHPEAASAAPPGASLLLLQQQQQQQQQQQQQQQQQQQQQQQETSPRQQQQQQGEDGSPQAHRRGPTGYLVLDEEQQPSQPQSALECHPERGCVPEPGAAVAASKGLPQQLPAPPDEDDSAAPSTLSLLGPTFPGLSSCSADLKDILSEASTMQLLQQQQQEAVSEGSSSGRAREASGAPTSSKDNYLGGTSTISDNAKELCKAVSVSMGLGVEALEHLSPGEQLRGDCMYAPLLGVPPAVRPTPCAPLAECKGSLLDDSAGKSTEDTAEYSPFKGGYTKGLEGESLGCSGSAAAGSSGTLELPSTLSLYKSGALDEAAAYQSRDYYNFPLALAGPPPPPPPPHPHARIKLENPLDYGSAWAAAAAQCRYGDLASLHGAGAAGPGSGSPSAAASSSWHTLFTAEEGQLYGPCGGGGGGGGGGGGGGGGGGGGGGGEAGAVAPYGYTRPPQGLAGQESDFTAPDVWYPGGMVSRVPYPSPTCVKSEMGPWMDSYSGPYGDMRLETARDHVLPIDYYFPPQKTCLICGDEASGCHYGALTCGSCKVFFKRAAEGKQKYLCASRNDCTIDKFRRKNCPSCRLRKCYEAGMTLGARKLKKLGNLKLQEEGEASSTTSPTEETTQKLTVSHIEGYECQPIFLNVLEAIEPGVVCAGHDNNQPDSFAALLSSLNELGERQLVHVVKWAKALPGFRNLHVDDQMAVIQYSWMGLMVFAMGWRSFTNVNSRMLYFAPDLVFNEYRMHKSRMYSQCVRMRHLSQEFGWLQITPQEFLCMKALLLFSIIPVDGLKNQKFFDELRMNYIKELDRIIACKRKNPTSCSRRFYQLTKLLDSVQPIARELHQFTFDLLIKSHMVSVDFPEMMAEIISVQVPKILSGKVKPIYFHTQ
In short: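 Luciferase agonist assay: 16 h compound exposure at 37C without CO2 in MDA-kb2 AR-luc cells, whose MMTV promoter responds to both AR and GR. Luminescence measured after 30 min room-temperature incubation with ONE-Glo.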

[4] = qHTS assay to identify small molecule antagonists of the androgen receptor (AR) signaling pathway using the MDA cell line - cell viability counter screen (AID 743041; note: nearly all actives have a fitted effect of over 45% in size)
In short: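 Viability read by CellTiter-Fluor fluorescence in the same wells as the antagonist screen, added after 15.5 h of a 16 h, 37C exposure. Human breast carcinoma MDA-kb2 AR-luc cells, compounds co-dosed with agonist R1881.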

[5] = qHTS assay to identify small molecule antagonists of the thyroid receptor (TR) signaling pathway - cell viability counter screen (AID 743064); note: nearly all actives have a fitted effect of over 50% in size; note: potency is the fitted concentration of half-maximal effect
In short: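 GH3.TRE-Luc cells, 4 h pre-plating; cpd + T3 1 nM final; 37 °C 23.5 h; CellTiter-Fluor 30 min; fluorescence read.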

[6] = qHTS assay for identifying genotoxic compounds that show differential cytotoxicity against isogenic chicken DT40 cell lines with known DNA damage response pathways - wild type cell line (AID 743012); note: nearly all actives have a fitted effect of over 60% in size; note: potency is the fitted concentration of half-maximal effect
In short: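 Viability of DNA repair-proficient chicken DT40 cells was assessed by CellTiter-Glo luminescence following 40 h compound exposure at 37 C/5% CO2.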

[7] = qHTS assay for identifying genotoxic compounds that show differential cytotoxicity against isogenic chicken DT40 cell lines with known DNA damage response pathways - Rev3 mutant cell line (AID 743014); note: nearly all actives have a fitted effect of over 55% in size; note: potency is the fitted concentration of half-maximal effect
[8] = qHTS assay for identifying genotoxic compounds that show differential cytotoxicity against isogenic chicken DT40 cell lines with known DNA damage response pathways - Rad54/Ku70 mutant cell line (AID 743015); note: nearly all actives have a fitted effect of over 60% in size; note: potency is the fitted concentration of half-maximal effect
[9] = target: Androgen receptor (Homo sapiens) (UniProt P10275); assay: qHTS assay to identify small molecule antagonists of the androgen receptor (AR) signaling pathway (AID 743035; active = well fitted inhibition curve with a large enough effect in the signal ratio in the repeat runs, not every such curve was filed as active; the % refers to the signal ratio; note: potency is the fitted concentration of half-maximal effect)
In short: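 Reporter HEK293 cells were exposed to compounds and R1881 overnight (16 h, 37C); beta-lactamase activity was then quantified by FRET fluorescence.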

[10] = target: Androgen receptor (Homo sapiens) (UniProt P10275); assay: qHTS assay to identify small molecule antagonists of the androgen receptor (AR) signaling pathway using the MDA cell line (AID 743042; note: nearly all actives have a fitted effect of over 55% in size)
In short: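 Antagonist mode: compounds plus R1881 agonist added to MDA-kb2 AR-luc cells, incubated 16 h at 37C. Luciferase reporter luminescence quantified, with multiplexed CellTiter-Fluor readout for cell viability.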

| Structure (SMILES) | Potency [1] | Potency [2] | Potency [3] | Potency [4] | Potency [5] | Potency [6] | Potency [7] | Potency [8] | Potency [9] | Potency [10] |
| --- | --- | --- | --- | --- | --- | --- | --- | --- | --- | --- |
| N#CCC#N | inactive | inactive | inactive | inactive | 61.1 µM (active) |  |  |  |  |  |
| NC(=O)C(Cl)(Cl)Cl |  | inactive |  | inactive | inactive | inactive | inactive | inactive |  |  |
| COCCOCCO |  | inactive |  | inactive | 30.6 µM (active) |  |  | 61.1 µM (active) |  |  |
| CCCC(Cn1cncn1)c1ccc(Cl)cc1Cl (stereo not drawn) |  |  |  |  |  | 5.45 µM (active) | 6.11 µM (active) | 10.9 µM (active) |  |  |
| N#Cc1cc(I)c(O)c(I)c1 |  | 49 µM (active) | inactive |  |  |  | 68.6 µM (active) |  |  |  |
| OC(c1ccc(Cl)cc1)(c1ccc(Cl)cc1)c1cccnc1 |  | 54.9 µM (active) | inactive | inactive | 61.1 µM (active) | 9.69 µM (active) | 8.63 µM (active) | 8.63 µM (active) | 34.7 µM (active) |  |
| CCCCC(O)(Cn1cncn1)c1ccc(Cl)cc1Cl (stereo not drawn) |  | 48.9 µM (active) | inactive | inactive |  | 15.3 µM (active) | 13.7 µM (active) | 13.7 µM (active) | 17.4 µM (active) |  |
| CN(C)c1ccc(N(C)C)cc1 | inactive | inactive |  | inactive |  |  |  |  |  |  |
| O=C1C(=O)c2cccc3cccc1c23 |  |  |  | inactive | inactive | 2.73 µM (active) | 1.72 µM (active) | 2.43 µM (active) |  |  |
| IC(I)=C(I)I |  | 12.3 µM (active) | inactive |  | 7.7 µM (active) | 0.611 µM (active) | 1.22 µM (active) | 1.22 µM (active) |  |  |
| CCCN(CC1CC1)c1c([N+](=O)[O-])cc(C(F)(F)F)cc1[N+](=O)[O-] |  | inactive |  | inactive |  | inactive | inactive | inactive |  |  |
| CC(=O)c1cc2c(cc1C)C(C)(C)C(C)CC2(C)C (stereo not drawn) | inactive | inactive |  | inactive | inactive |  |  |  |  |  |
| O=C(Nc1ccccc1)Nc1ccnc(Cl)c1 |  | 38.9 µM (active) | inactive |  |  | 17.2 µM (active) | 15.4 µM (active) | 13.7 µM (active) |  |  |
| Clc1cc(C(Cl)(Cl)Cl)cnc1Cl |  | inactive |  | inactive |  | inactive | inactive | inactive |  |  |
| COc1nn(CSP(=S)(OC)OC)c(=O)s1 |  |  |  |  |  | 19.3 µM (active) | 45.8 µM (active) | 50.5 µM (active) |  |  |
| CO/N=C(/C(=O)OC)c1ccccc1COc1ccccc1C |  | 6.92 µM (active) | inactive |  | inactive | 0.611 µM (active) | 0.969 µM (active) | 0.864 µM (active) |  |  |
| C[N+](C)(C)CCCl |  | inactive | inactive | inactive | inactive | inactive | inactive | inactive | inactive |  |
| O=C(O)C1(c2ccc3c(c2)OC[C@H](Cc2ccc(-c4ccccc4)cc2)[C@H]3O)CCCC1 |  |  |  |  | 61.1 µM (active) | 61.1 µM (active) | 61.1 µM (active) | 61.1 µM (active) |  |  |
| O=C1NCN(c2ccccc2)C12CCN(CCCOc1ccc(F)cc1)CC2 |  | inactive |  |  | 13.3 µM (active) | 10.6 µM (active) | 13.3 µM (active) | 16.8 µM (active) |  |  |
| CCCCCC[N+](=O)[O-] | inactive | inactive |  | inactive |  |  |  |  | inactive |  |
| c1cc2ccc3cccc4ccc(c1)c2c34 |  |  | inactive |  | inactive | 71.9 µM (active) |  | 67.9 µM (active) |  | inactive |
| CO/C=C(/C(=O)OC)c1ccccc1COc1cccc(C(F)(F)F)n1 |  | 3.46 µM (active) |  | inactive | inactive | 0.0769 µM (active) | 0.0769 µM (active) | 0.0485 µM (active) |  |  |
| CC(C)(OO)c1ccccc1 |  | inactive |  | inactive |  | 30.6 µM (active) | 27.3 µM (active) | 17.2 µM (active) |  |  |
| O=C1c2ccccc2C(=O)C1C(=O)C(c1ccccc1)c1ccccc1 | inactive | inactive |  | inactive | inactive |  |  |  |  |  |
| O=C(CCl)c1ccc(Cl)cc1Cl |  | inactive | inactive | inactive | 1.33 µM (active) and 4.33 µM (active) and inactive | 668 nM (active) and 1.72 µM (active) | 1.06 µM (active) and 2.73 µM (active) and 17.1 µM (active) | 944 nM (active) and 2.43 µM (active) |  |  |
| C=CC(=O)NCNC(=O)C=C | inactive |  | inactive | inactive |  |  |  | 61 µM (active) |  |  |
| C=CC[C@]1(O)CC[C@H]2[C@@H]3CCC4=CC(=O)CCC4=C3C=C[C@@]21C |  | inactive |  | inactive | inactive | 9.44 µM (active) | 16.8 µM (active) | 10.6 µM (active) |  |  |
| O=C(NC(=O)c1c(F)cccc1F)Nc1cc(Cl)c(Oc2ncc(C(F)(F)F)cc2Cl)c(Cl)c1 |  |  | inactive | inactive | 58.5 µM (active) | 1.17 µM (active) | 2.08 µM (active) | 1.65 µM (active) |  |  |
| II | inactive | inactive | inactive | inactive | inactive |  |  |  | inactive |  |
